High-throughput results from PubChem.
15-hLO inh: inhibitors of human 15-lipoxygenase (ALOX15); P16050; 1.4% of 74,000 active; purified 15hLO-1, xylenol orange hydroperoxide absorbance; Potency, µM (titrated, usually from 57.1 µM), usual class: inhibitors; further: nearly all actives have a fitted effect of over 55% in size
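Hydroperoxide formed from arachidonic acid (50 uM) by purified human 15hLO-1 (40 nM) oxidizes ferrous iron, and the ferric-xylenol orange complex is read at 573 versus 405 nm. Compounds were preincubated 15 min; reaction ran 6 min at room temperature.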
ALOX15B inhib: 15-hLO-2 (ALOX15B) enzyme inhibition | AID 881 | Potency, µM (top dose mostly 57.1 µM), most hits filed as inhibitors | 0.56% of 110,000 active | purified 15hLO-2, xylenol orange hydroperoxide absorbance; further: nearly all actives have a fitted effect of over 60% in size
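Purified human 15hLO-2 (50 nM final) preincubated with compounds 15 min at room temperature in 25 mM Hepes pH 7.5, 0.01% Triton X-100, then 45 uM arachidonic acid added for 90 min; hydroperoxide detected via ferrous/xylenol orange, 573/405 nm absorbance ratio.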
Casp1 inh: caspase-1 (human) inhibition, allosteric or competitive | Caspase-1 enzyme, Ac-WEHD-AFC fluorogenic rate | P29466 | 0.03% of 75,000 active | Potency, µM (top dose mostly 57.5 µM), hits mostly inhibitors
ERK AVP block: inhibitors of vasopressin-stimulated ERK signaling pathway; HEK293-V1b, vasopressin-stimulated pERK AlphaScreen; Potency, µM (top dose mostly 57.5 µM), hits mostly inhibitors; 0.99% of 72,000 active; further: nearly all actives have a fitted effect of over 55% in size
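Phosphorylated ERK1/2 detected via AlphaScreen bead proximity in lysates of V1b-expressing HEK293 cells given 25 nM vasopressin for 5 min after 30 min compound exposure (37 °C). AC50 from Hill equation; basal DMSO 0%, vasopressin 100%.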
Caspase-7 inhib: allosteric or competitive inhibitors of human caspase-7; P55210; recombinant caspase-7, Ac-DEVD-AFC fluorescence rate; Potency, µM (highest dose often 57.5 µM), actives largely listed as inhibitors; 0.02% of 75,000 active; active means well fitted inhibition curve with a large enough effect in the main read-out, with a control signal flat, not every such curve was filed as active; inconclusive means small, poorly fitted or top-dose-only effect, or a change in a side signal
Of the large screens only hits and unclear results are named; the others gave an inactive call. Most compounds without a hit are left out; they make up all but 1.7% or so of the library. Unless noted, the call rests on the fitted dose curve; in most records, active means well fitted curve in the direction sought with a large enough effect; inconclusive means small, poorly fitted or top-dose-only effect, or another doubt; inactive means no such curve, though single readings can be large; an effect the other way counts as inactive or inconclusive.

N#CC1=C2SCN(c3ccc(F)cc3)CN2C(=O)CC1c1cccc(F)c1 (stereo unspecified)	15-hLO inh inconclusive, ALOX15B inhib inconclusive
COC(=O)c1c(C(=O)OC)c(-c2ccccc2)n2c1CCC2	none (no result: 15-hLO inh, Casp1 inh, ERK AVP block, Caspase-7 inhib)
Cc1noc(C)c1-c1ccc2ncnc(N3CCN(C)CC3)c2c1	none
COC(=O)c1cc(NCc2cccs2)ccc1N1CCOCC1	15-hLO inh 20µM
CCCc1cc(=O)oc2cc(C)c(CN3CCCC3)c(O)c12	15-hLO inh 13µM
CCOc1cc(NC(=S)Nc2ccccc2)c(OCC)cc1NC(=O)c1ccc(OC)cc1	ALOX15B inhib 25µM (no result: 15-hLO inh, Casp1 inh, ERK AVP block, Caspase-7 inhib)
CC(=O)Nc1ccc(N2CCN(C(C)=O)CC2)cc1	none
Cc1csc(SCC(=O)c2ccc(S(=O)(=O)N3CCOCC3)cc2)n1	15-hLO inh 20µM, ERK AVP block inconclusive
Clc1ccc(CN2CCCN(Cc3ccc(Cl)cc3)C2c2cc3ccccc3c3ccccc23)cc1	none
NC(=O)c1cc(Br)cc2c3c([nH]c12)CCCC3	15-hLO inh 7.9µM, ERK AVP block inconclusive
COc1ccc(NC(=O)CSc2nnc(-c3ccccc3C)n2N)cc1	none
CC(=O)c1c(C)[nH]c(C(=O)Nc2ccc(C)c(C)c2)c1C	none (no result: 15-hLO inh, Casp1 inh, ERK AVP block, Caspase-7 inhib)
COc1ccc2[nH]cc(CCNc3cc(-c4ccccc4C(F)(F)F)ncn3)c2c1	15-hLO inh 16µM
COC(=O)[C@@]1(C)CCC[C@@]2(C)c3ccc(O)c(C(C)C)c3CCC21 (stereo partly specified)	none
O=C(Nc1ccc2oc(-c3ccccc3F)nc2c1)c1ccc2c(c1)OCCO2	ERK AVP block 10µM
CC(C)c1ccc(NC(=O)C2CC(=O)N=C(N)S2)cc1 (stereo unspecified)	15-hLO inh 25µM
CCCn1c(=O)c2ccccc2n2c(SCc3cc(=O)n4ccsc4n3)nnc12	none (no result: ALOX15B inhib)
CCOC(=O)C1=C(C)N=c2s/c(=C/c3ccco3)c(=O)n2C1c1cccc(OC)c1 (stereo unspecified)	15-hLO inh 16µM, ALOX15B inhib inconclusive, ERK AVP block inconclusive
N#Cc1cccc(NC(=O)CSc2ccc3c4c(cccc24)C(=O)c2ccccc2-3)c1	ALOX15B inhib 13µM (no result: 15-hLO inh, Casp1 inh, ERK AVP block, Caspase-7 inhib)
CN1CCN(c2cc3c(c4c2[nH]c2ccccc24)C(=O)CC(C)(C)C3)CC1	ERK AVP block 32µM, Caspase-7 inhib inconclusive (no result: Casp1 inh)
CCOC(=O)c1c(-c2ccc(C)o2)csc1NC(=S)NC(=O)N(C)C	ALOX15B inhib 25µM (no result: 15-hLO inh, Casp1 inh, ERK AVP block, Caspase-7 inhib)
N#CC1=C(N)S[C@H](C(=O)C23CC4CC(CC(C4)C2)C3)[C@H]1c1ccncc1	15-hLO inh 13µM
NC(N)=Nc1ccc(-c2ccc(N=C(N)N)cc2)cc1	none
c1ccc(-c2nnc3sc(-c4csc5c4CCCC5)nn23)cc1	15-hLO inh 16µM
COc1ccc(CCNC(=S)Nc2cccc(C)c2C)cc1	ALOX15B inhib 25µM (no result: 15-hLO inh, Casp1 inh, ERK AVP block, Caspase-7 inhib)
Nc1c(C(=O)OCC2CCCO2)c2nc3ccccc3nc2n1-c1ccc2c(c1)OCCO2 (stereo unspecified)	ERK AVP block 20µM, Caspase-7 inhib inconclusive (no result: Casp1 inh)
COc1ccc2[nH]c(=O)c(CN(CC3CCCO3)C(=O)Nc3ccc(F)cc3)cc2c1 (stereo unspecified)	ERK AVP block 13µM
COc1ccc2[nH]cc(CCNc3ccnc(-c4ccccc4Cl)n3)c2c1	ERK AVP block 40µM
C[C@@H](CCc1ccc(O)cc1)NCCc1ccc(O)c(O)c1	ERK AVP block inconclusive
CC(C)(C[C@@]1(C)NC(=O)NC1=O)OCc1ccccc1	none
CCOC(=O)c1sc(N)c(C(=O)Nc2ccc(C)cc2C)c1C	15-hLO inh inconclusive (no result: ALOX15B inhib, ERK AVP block)
CCSc1nnc(-c2ccc(Cl)cc2Cl)o1	15-hLO inh 3.2µM
CC(=O)C1=C(C)NC(SCC(=O)c2ccc(C)cc2)=C(C#N)C1c1ccco1 (stereo unspecified)	15-hLO inh 13µM, Caspase-7 inhib inconclusive (no result: Casp1 inh)
C/C(=C\c1ccccc1)CN1CCN(c2ccccc2)CC1	15-hLO inh 16µM (no result: ALOX15B inhib)
COC(=O)c1[nH]c2ccc(C)cc2c1NC(=O)CN1CCN(Cc2ccccc2)CC1	ERK AVP block inconclusive, Caspase-7 inhib inconclusive
C/C(=N\O)c1ccc2c3ccccc3n(C)c2c1	none (no result: 15-hLO inh, Casp1 inh, ERK AVP block, Caspase-7 inhib)
Cc1ccc(-c2ccc(/C=C3\C(=O)ON=C3c3ccccc3)o2)c([N+](=O)[O-])c1	ALOX15B inhib 3.98µM (no result: 15-hLO inh, Casp1 inh, ERK AVP block, Caspase-7 inhib)
Cc1ccc(C2CC(=O)Oc3cc(C)c(Cl)cc32)cc1 (stereo unspecified)	none (no result: 15-hLO inh, Casp1 inh, ERK AVP block, Caspase-7 inhib)
COc1ccc2c(c1)C(c1ccccc1C)CC(=O)O2 (stereo unspecified)	none (no result: 15-hLO inh, Casp1 inh, ERK AVP block, Caspase-7 inhib)
COc1cccc(OCCCOc2ccccc2C(C)C)c1	none (no result: 15-hLO inh, Casp1 inh, ERK AVP block, Caspase-7 inhib)
O=C1CC(Nc2ccc(N3CCOCC3)cc2)C(=O)N1c1ccccc1F (stereo unspecified)	15-hLO inh 20µM (no result: ALOX15B inhib, ERK AVP block)
Nc1ncnc2nc(-c3ccc(C[P+](c4ccccc4)(c4ccccc4)c4ccccc4)cc3)[nH]c12	none
